The panel holds about 83,000 compounds, 20% with a hit somewhere; the sample as a whole holds those more often.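 Each cell line was grown in a 96-well plate and treated with one concentration of compound for 48 hours. Values below 10 were considered active.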 The source made the active and inactive calls.

This assay deals with SK-MEL-28 melanoma. Put plainly: NCI-60 one-dose screen, 48 h (100 = growth as untreated, 0 = no growth, -100 = all killed). The conditions noted are these: 10 µM.
As to `CN(C)c1ccc(/C=C/C=N/NC(=O)c2cc(O)c(O)c(O)c2)cc1`, the growth is 108% (inactive).
Regarding `Cc1ccc(S(=O)(=O)OCCN(CCOS(=O)(=O)c2ccc(C)cc2)c2c[nH]c(=O)[nH]c2=O)cc1`, the growth is 102% (inactive).
For the molecule `O=c1oc2cc(OS(=O)(=O)c3ccccc3)ccc2c2c1CCCCC2`, the growth was 73.2% (inactive).
For `COc1ccc(-c2nn(-c3cccc(NC(=O)c4ccc5c(c4)OCCO5)c3)cc2-c2ccncc2)cc1Cl`, the growth was 38.3% (inactive).
Under `Cc1ncc(-c2ccoc2)c(NC2CCCCCC2)n1` stands 128% (inactive); under `Clc1ccc(Sc2nc(NC3CC3)nc(Sc3ccc(Cl)cc3)n2)cc1`, 87.5% (inactive); under `CN(C)CCN1C(=O)c2cccc3c(-c4ccc5ncn(C6CCCCC6)c5c4)ccc(c23)C1=O`, 47.2% (inactive).
For `O=C(Nc1cccc(-n2cc(-c3ccncc3)c(-c3ccc(O)c(Cl)c3)n2)c1)Nc1cccc(C(F)(F)F)c1`, the growth was -5.89% (active).
For `CN(C)Cc1cn(-c2ncc(-c3ccc(C(F)(F)F)cc3)c(NC3CCCCCC3)n2)nn1`, the growth was 97.4% (inactive).
With `COc1ccc(/C=C/C(C)=N/OCC(=O)O)cc1`, the growth is 114% (inactive).
On to `COc1ccc(-c2nn(-c3cccc(NC(=O)c4cc(C(F)(F)F)cc(C(F)(F)F)c4)c3)cc2-c2ccncc2)cc1Cl`, for which the growth was 67.3% (inactive).
As for `O=C1CC[C@@H]2CCCC[C@@H]2C1`, the growth was 112% (inactive).
Turning to `COc1ccc(C2=NN(C(=O)c3ccc(S(C)(=O)=O)cc3)C(c3ccc(OC)c(OC)c3)C2)c(OC)c1` (stereo not given), the growth is 112% (inactive).
With `O=C1OCC2=C1C(c1cccc(Cl)c1)c1cc3c(cc1N2CCO)CCC3` (stereo not given), the growth is 59.2% (inactive).
For the molecule `COc1ccc2c(c1)N(CCO)C1=C(C(=O)OC1)C2c1cc(OC)c(OC)c(OC)c1` (stereo not given), the growth was 65.6% (inactive).
On to `CCOC(=O)c1ccoc1`, for which the growth was 106% (inactive).
Take `O=S(=O)(NCCNc1nccc(-c2c(-c3ccc(F)cc3)nc3sccn23)n1)c1ccc2ccccc2c1`: the growth was 93% (inactive).
As to `CC1=C(N2CCOCC2)C(N2CCOCC2)=C(C)C(=O)C1=O`, the growth was 106% (inactive).
Regarding `O=C1OCC2=C1C(c1ccc(Cl)c(Cl)c1)c1cc3c(cc1N2CCO)OCCO3` (stereo not given), the growth is 53% (inactive).
Take `COc1cc2c(cc1OC)N(CCO)C1=C(C(=O)OC1)C2c1ccc(Cl)c(Cl)c1` (stereo not given): the growth is 120% (inactive).
Take `O=C1NC(=O)c2ncccc21`: the growth was 110% (inactive).
For the molecule `CNc1ncc(-c2ccc(C(F)(F)F)cc2)c(NC2CCCCCC2)n1`, the growth is 88% (inactive).
Take `O=C(NC(Cc1ccc(O)cc1)C(=O)N=Nc1c(O)[nH]c2ccccc12)c1ccccc1` (stereo not given): the growth is 109% (inactive).
Regarding `O=C(CNC(=O)OCc1ccccc1)NCC(=O)Oc1ccc([N+](=O)[O-])cc1`, the growth was 104% (inactive).
As to `COc1cc2nc(Nc3cccc(C(=O)O)c3)nc(N)c2cc1OC`, the growth is 103% (inactive).

The record behind these values is PubChem BioAssay (NCI).
